Test results from PubChem BioAssay (NCI).
About 83,000 compounds went through this panel and 20% of them were active in at least one assay; those are over-represented in the sample as a whole.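 A percent growth of 40 corresponds to 60% growth inhibition; 0 means no net growth; -100 means all cells died. Active threshold: below 10.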 Activity calls are given as the source filed them.

What was measured:
Assay in all cases: NCI-60 one-dose screen, 48 h (100 = growth as untreated, 0 = no growth, -100 = all killed)
Settings in all cases: 10 µM
[1] = tested on: HT29 colon
[2] = tested on: SNB-75 CNS
[3] = tested on: SNB-19 CNS
[4] = tested on: U251 CNS
[5] = tested on: PC-3 prostate
[6] = tested on: SK-MEL-5 melanoma
[7] = tested on: UACC-62 melanoma
[8] = tested on: LOX IMVI melanoma
[9] = tested on: SK-MEL-28 melanoma
[10] = tested on: SK-MEL-2 melanoma
[11] = tested on: SN12C renal
[12] = tested on: UO-31 renal
[13] = tested on: TK-10 renal
[14] = tested on: ACHN renal
[15] = tested on: CAKI-1 renal
[16] = tested on: A498 renal
[17] = tested on: CCRF-CEM leukemia
[18] = tested on: MOLT-4 leukemia
[19] = tested on: SR leukemia

Measured: growth

COc1cc(NC(=O)CCSc2nc3ccc(C)cc3c(=O)n2Cc2ccccc2)cc(OC)c1OC
active: [2] -13.9%
inactive: [1] 78.9% | [3] 73.3% | [4] 44.3% | [5] 83% | [6] 90.6% | [7] 85% | [8] 71.6% | [9] 74% | [10] 52.6% | [11] 89.5% | [12] 71.2% | [13] 96.1% | [14] 53.3% | [15] 65.1% | [16] 77.6% | [17] 105% | [18] 103% | [19] 95.3%

CCOC(=O)C1(CC(C)C)CCOC1=O (stereo not given)
inactive: [1] 104% | [2] 86.8% | [3] 102% | [4] 95.2% | [5] 93.3% | [6] 104% | [7] 96.7% | [8] 96.8% | [9] 103% | [10] 113% | [11] 94.7% | [12] 90.1% | [13] 106% | [14] 98.2% | [15] 92.4% | [16] 107% | [17] 92.2% | [18] 100% | [19] 104%

COc1cc(-c2nc(-c3nnc(-c4ccccc4Cl)o3)c3ccccn23)cc(OC)c1OC
inactive: [1] 91.4% | [2] 79.4% | [3] 101% | [4] 96.9% | [5] 74.2% | [6] 80.2% | [7] 69.8% | [8] 77.9% | [9] 94.6% | [10] 79% | [11] 82.9% | [12] 67.6% | [13] 106% | [14] 68.3% | [15] 86.2% | [16] 84.3% | [18] 56.3% | [19] 72.2%

CN(Cc1ccccc1)Cc1ccc([N+](=O)[O-])cc1I
inactive: [1] 93.8% | [2] 94.7% | [3] 91.6% | [4] 89.4% | [5] 90.5% | [6] 93.5% | [7] 94.2% | [8] 102% | [9] 97.1% | [10] 95.3% | [11] 99.9% | [12] 88.4% | [13] 106% | [14] 101% | [15] 93% | [16] 81.4% | [18] 91.1% | [19] 67.2%

Cc1cc(Cc2cc(C)c(O)c(C)c2)cc(C)c1O
inactive: [1] 88.1% | [2] 48% | [3] 66.6% | [4] 49.6% | [5] 75.1% | [6] 38.9% | [7] 53.2% | [8] 43.5% | [9] 70% | [11] 65.3% | [12] 61.2% | [13] 77.5% | [14] 72.1% | [15] 42.8% | [16] 97.5% | [18] 22.8% | [19] 25.1%
active: [10] 6.12%

N#Cc1cccc(OCc2nc(N)nc(N)c2-c2ccc(Cl)c(Cl)c2)c1
inactive: [2] 51.7% | [3] 47.1% | [4] 22% | [5] 27.5% | [6] 22.4% | [7] 22.7% | [8] 15.5% | [9] 53.4% | [10] 42.8% | [11] 33.3% | [12] 33.6% | [13] 46.1% | [14] 17.7% | [15] 10.5% | [16] 53.5% | [18] 32.7% | [19] 18.1%
active: [1] 9.63%

COc1cc(NC(=O)c2sc3nc4c(cc3c2N)C(O)CCC4)cc(OC)c1 (stereo not given)
inactive: [1] 67% | [2] 82.1% | [3] 93.6% | [4] 78.6% | [5] 99.5% | [6] 88.4% | [7] 73% | [8] 93.3% | [9] 85.1% | [10] 61.6% | [11] 93.5% | [12] 85.1% | [13] 102% | [14] 100% | [15] 90.4% | [16] 55.2% | [17] 68.7% | [18] 63.1% | [19] 16.8%

COc1ccc(/C=C2/CN(CCC#N)C/C(=C\c3ccc(OC)cc3)C2=O)cc1
inactive: [2] 51.4% | [3] 59.6% | [10] 57.3% | [13] 16.2% | [16] 56.3%
active: [1] -37.6% | [4] -28.3% | [5] -11.7% | [6] -0.858% | [7] -27.5% | [8] -53.7% | [9] 6.16% | [11] -57% | [12] -43.8% | [14] 8.83% | [15] -19.4% | [17] 0.103% | [18] 3.59% | [19] -2.63%

COc1cc(Nc2ccnc(NCCNc3ccnc4cc(Cl)ccc34)n2)cc(OC)c1
active: [1] 1.76% | [4] 9.32% | [6] -92.8% | [8] -37.2% | [9] -94.9%
inactive: [2] 68.7% | [3] 64.2% | [5] 46.5% | [7] 51.1% | [10] 48.7% | [11] 52% | [12] 37% | [13] 48.3% | [14] 30.7% | [15] 40.8% | [16] 39.9% | [18] 15.3%

COc1ccc2c(c1)O/C(=C\c1ccc([N+](=O)[O-])o1)C2=O
inactive: [2] 58.7% | [3] 59.7% | [6] 13% | [9] 41.9% | [16] 56.6%
active: [1] -33.1% | [4] 9.08% | [5] -2.47% | [7] -37.6% | [8] -64.7% | [10] -39.4% | [11] 6.92% | [12] -73.5% | [13] -33.7% | [14] 6.05% | [15] -2.99% | [18] -0.0457% | [19] 7.61%

COc1ccc2nc3cc(Cl)ccc3c(NCCNCC(C)O)c2c1 (stereo not given)
active: [1] -37.7% | [4] -8.32% | [13] -15.6% | [19] 2.01%
inactive: [2] 63.7% | [3] 34% | [5] 28.1% | [6] 81% | [7] 54.1% | [8] 14.5% | [9] 54.7% | [10] 31.1% | [11] 27.3% | [12] 32.4% | [14] 22.6% | [15] 47.6% | [16] 37% | [17] 19.3% | [18] 11.7%

Cc1cc(=O)n2nnc3c4ccccc4ccc3n12
inactive: [1] 85.4% | [2] 102% | [3] 94.9% | [4] 97% | [5] 62.5% | [6] 88.5% | [7] 79.9% | [8] 89.3% | [9] 98.2% | [10] 113% | [11] 37.2% | [12] 46.8% | [13] 74.1% | [14] 78.1% | [15] 67.8% | [16] 108% | [17] 23.4%
active: [19] 9.54%

Cn1c([N+](=O)[O-])cnc1/C=C1\Oc2cc(Cl)ccc2C1=O
active: [1] -25.4% | [4] -9% | [5] -12.5% | [6] -77.4% | [7] 7.22% | [8] -60.3% | [9] -9.7% | [10] -55.2% | [11] -15.1% | [12] -35.2% | [13] -24.4% | [14] 6.42% | [15] -21.1% | [17] -0.667% | [19] 8.29%
inactive: [2] 65.6% | [3] 15.6% | [16] 57.4%

CS(=O)(=O)Nc1ccc(Nc2c3ccccc3nc3cc(N)ccc23)cc1
active: [4] 3.29% | [6] 5.37% | [11] 5.31% | [18] 5.41% | [19] 8.53%
inactive: [1] 55.9% | [2] 38.8% | [3] 22.2% | [5] 51.3% | [7] 40.2% | [8] 23.4% | [9] 42.3% | [10] 25.1% | [12] 28.6% | [13] 62.3% | [14] 24.9% | [15] 19.9% | [16] 57.1%

CCCCCCCC(C)NCCO (stereo not given)
inactive: [1] 103% | [2] 99.4% | [3] 109% | [4] 108% | [5] 105% | [6] 101% | [7] 113% | [8] 92.8% | [9] 112% | [10] 106% | [11] 112% | [12] 80.8% | [13] 105% | [14] 117% | [15] 97.1% | [16] 104% | [18] 99.6% | [19] 108%

COc1ccccc1CNCCCN1C(=O)c2ccc3c4c(ccc(c24)C1=O)C(=O)N(CCCN)C3=O
active: [1] -51.1% | [3] -5.76% | [4] -46.6% | [5] -8.32% | [6] -97.5% | [7] -90.2% | [8] -61% | [9] 5.1% | [10] -57.3% | [11] -89% | [12] -20.8% | [13] -3.35% | [14] 2.62% | [16] -0.046% | [17] -10.4% | [19] 5.24%
inactive: [2] 39.3% | [15] 31.3%

CCCCCCN1C(=O)C2=C(c3ccc(Cl)cc3)Nc3c(c(C)nn3-c3ccccc3)C2c2ccccc21 (stereo not given)
inactive: [1] 98.1% | [2] 83.6% | [3] 89.4% | [4] 87.8% | [5] 76.7% | [6] 92.7% | [7] 94.8% | [8] 94.6% | [9] 96.4% | [10] 91.1% | [11] 91.2% | [12] 79.2% | [13] 107% | [14] 97.1% | [15] 74.5% | [17] 85.8% | [18] 73.4% | [19] 76.3%
